WRN inhibitor: blocks human WRN helicase; Q14191; WRN helicase unwinding, fluorescent forked duplex, kinetic; Potency, µM (series often up to 114 µM), for the others: top-dose activity change, negative = inhibition, most hits filed as inhibitors; actives 0.46% (n = 360,000); AID 651768; further: potency means the concentration at half of the fitted maximal effect; on the % scale 0 is the no-effect control and ±100 the full control effect; nearly all actives have a fitted effect of over 55% in size
Target sequence (Q14191 whole entry, looked up): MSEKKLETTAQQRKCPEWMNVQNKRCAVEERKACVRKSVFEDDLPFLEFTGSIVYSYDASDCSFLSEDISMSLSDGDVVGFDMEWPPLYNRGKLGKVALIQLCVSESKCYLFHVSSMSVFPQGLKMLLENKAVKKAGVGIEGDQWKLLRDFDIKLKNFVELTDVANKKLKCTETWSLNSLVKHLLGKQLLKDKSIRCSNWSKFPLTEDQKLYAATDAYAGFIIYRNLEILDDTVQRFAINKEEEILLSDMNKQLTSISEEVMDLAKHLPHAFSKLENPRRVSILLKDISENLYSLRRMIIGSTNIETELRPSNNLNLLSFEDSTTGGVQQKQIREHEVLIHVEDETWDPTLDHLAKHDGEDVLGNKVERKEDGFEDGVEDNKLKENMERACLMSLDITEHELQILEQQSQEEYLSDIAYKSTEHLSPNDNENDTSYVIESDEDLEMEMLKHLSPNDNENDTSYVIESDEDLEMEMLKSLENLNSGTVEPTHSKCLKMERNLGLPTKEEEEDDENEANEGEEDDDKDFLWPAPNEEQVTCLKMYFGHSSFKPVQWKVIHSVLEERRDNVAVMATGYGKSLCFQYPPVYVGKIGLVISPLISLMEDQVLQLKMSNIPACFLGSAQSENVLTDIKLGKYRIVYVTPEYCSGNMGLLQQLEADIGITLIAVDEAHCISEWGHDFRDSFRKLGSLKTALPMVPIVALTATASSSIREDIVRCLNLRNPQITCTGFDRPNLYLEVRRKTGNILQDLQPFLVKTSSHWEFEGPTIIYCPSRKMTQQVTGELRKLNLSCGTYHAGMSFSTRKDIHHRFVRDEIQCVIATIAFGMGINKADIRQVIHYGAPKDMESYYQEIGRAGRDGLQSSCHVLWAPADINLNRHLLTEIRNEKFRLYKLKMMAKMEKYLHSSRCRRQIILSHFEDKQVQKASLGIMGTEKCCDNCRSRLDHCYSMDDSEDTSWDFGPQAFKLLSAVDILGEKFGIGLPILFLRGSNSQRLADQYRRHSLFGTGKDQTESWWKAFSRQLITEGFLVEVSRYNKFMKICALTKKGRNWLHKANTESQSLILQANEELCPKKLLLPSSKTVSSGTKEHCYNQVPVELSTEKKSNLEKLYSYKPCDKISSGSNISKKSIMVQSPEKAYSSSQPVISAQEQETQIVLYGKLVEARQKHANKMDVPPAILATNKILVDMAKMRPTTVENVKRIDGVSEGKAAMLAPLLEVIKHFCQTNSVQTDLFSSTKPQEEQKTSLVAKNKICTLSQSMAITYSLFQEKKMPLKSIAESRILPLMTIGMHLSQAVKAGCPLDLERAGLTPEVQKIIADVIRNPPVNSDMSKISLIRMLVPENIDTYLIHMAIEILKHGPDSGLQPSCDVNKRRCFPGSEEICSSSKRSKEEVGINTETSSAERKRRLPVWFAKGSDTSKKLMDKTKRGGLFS
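Screening of the MLSMR collection measured strand separation of a quenched forked DNA duplex (100 nM) by 20 nM WRN with 2 mM ATP, all final. Compounds were preincubated with enzyme 15 min at room temperature.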
Glioma ERSR ind: inducers of ER stress response in human glioma cells | actives 0.02% (n = 420,000) | Potency, µM, for the others: at the highest dose activation, hits mostly activators | U87-MG GRP78 promoter luciferase reporter, 16 h | AID 602332; further: potency means the concentration at half of the fitted maximal effect; series mostly up to about 76 µM; % of control where 0% means no effect; nearly all actives have a fitted effect of over 35% in size
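Stably transfected U87-MG human glioma cells carrying a GRP78-based luminescent sensor were seeded at 1000 cells/well, pin-dosed with compounds and incubated 16 h. Luciferase reagent was then added, and end-point luminescence was read after 10 min at room temperature.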
PI5P4K alpha inh: inhibitors of human PI5P4K alpha; max response, %; actives 1.2% (n = 330,000); P48426; PI5P4Kalpha enzyme, ADP-Glo luminescence, 60 min; stronger effect = lower value; AID 652105; active means max response of -50% or lower; inconclusive means between -30% and -50%; inactive means -30% or higher; further: value at the top dose of about 77 µM; on the % scale 0 is the no-effect control and ±100 the full control effect
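qHTS, 1536-well: enzyme/substrate mix, compound by pin tool, 5 microM ATP final; RT 60 min; ADP-Glo reagents 1 (45 min) then 2 (30 min); luminescence.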
PGK inhibitor: blocks T. brucei phosphoglycerate kinase; Potency, µM (top dose mostly 57.5 µM), inactives show at the top dose activity change, negative = inhibition, usual class: inhibitors; actives 0.043% (n = 380,000); PGK/GAPDH coupled, Kinase-Glo luminescence, 60 min; further: potency means the concentration at half of the fitted maximal effect; on the % scale 0 is the no-effect control and ±100 the full control effect; nearly all actives have a fitted effect of over 60% in size
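Recombinant glycosomal PGK reaction used 1,3-bisphosphoglycerate generated in-well by GAPDH (100nM final) in 100mM TEA pH 7.6, 5mM MgCl2, 0.01% Tween-20. After 60 minutes at room temperature, ATP was read by Kinase-Glo Plus luminescence end-point.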
FEN1 inh: human FEN1 inhibition | Potency, µM (series often up to 114 µM), for the others: at the highest dose activity change, negative = inhibition, usual class: inhibitors | AID 588795 | Recombinant FEN1 flap cleavage, fluorescence, 15 min | P39748 | actives 0.35% (n = 390,000); further: potency means the concentration at half of the fitted maximal effect; on the % scale 0 is the no-effect control and ±100 the full control effect; nearly all actives have a fitted effect of over 65% in size
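FEN1 at 10 nM preincubated with compounds 15 min at room temperature, then flap DNA substrate added at 50 nM final. Signal read at 0 and 15 min; concentration-response fitted with four-parameter Hill equation.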
Pin1 inh: human Pin1 inhibition. AID 504891. Q13526. Potency, µM (highest dose often 115 µM), inactives show top-dose activity, negative = inhibition, usual class: inhibitors. Pin1 FP peptide displacement, HiFluor488, 10 min. actives 0.009% (n = 390,000); active means well fitted inhibition curve with a large enough effect in the polarisation, with a control signal flat, not every such curve was filed as active; inconclusive means small, poorly fitted or top-dose-only effect, or effect the other way, or a change in a side signal; inactive means no such curve, though single readings can be large or run the other way; the % refers to the polarisation; further: potency means the concentration at half of the fitted maximal effect; on the % scale 0 is the no-effect control and ±100 the full control effect
ADP-Glo counter: ADP-Glo luciferase interference, PI5P4K counter-screen; AID 743285; ADP-Glo detection counter-screen, luciferase luminescence, no enzyme; shares compounds with PI5P4K alpha inh; 1,100 tested, under 10 active; Potency, µM (series often up to 76.9 µM), for the others: at the highest dose activity change, negative = inhibition, most hits filed as inhibitors
* marks the source's active call; other numbers are inactive results; i = inactive; ? = inconclusive; nt = not tested or not shown. Only some compounds are listed: those with a hit (about 1.3% of all), similar ones and a draw of the others. Unless noted, the call rests on the fitted dose curve; in most records, active means well fitted curve in the direction sought with a large enough effect; inconclusive means small, poorly fitted or top-dose-only effect, or another doubt; inactive means no such curve, though single readings can be large; an effect the other way counts as inactive or inconclusive.

SMILES	WRN inhibitor	Glioma ERSR ind	PI5P4K alpha inh	PGK inhibitor	FEN1 inh	Pin1 inh	ADP-Glo counter
CC(=O)c1ccc(Cc2cnc(N)s2)cc1	-14.1%	-2.8%	-0.3	-6.4%	-10.5%	0.7%	nt
O=C(Cn1cnc2scc(-c3ccccc3)c2c1=O)NCc1ccco1	-19.2%	1.2%	-65.9*	-4.6%	5.0%	?	-7.2%
COc1ccc(-c2nc3ccc(C4=C(C)CC(=O)NN4)cc3[nH]2)cc1	nt	-2.2%	nt	nt	nt	nt	nt
CCOC(=O)CCS(=O)(=O)c1nc(-c2ccccc2)cc(C(F)(F)F)n1	?	-13.3%	8.7	i	5.9%	4.8%	nt
O=C(Nc1cccc(Cl)c1)Nc1nnc(-c2ccncc2)s1	-11.4%	-6.6%	-59.7*	-11.1%	-7.0%	?	-4.8%
O=C(CN1C(=O)S/C(=C/C=C/c2ccccc2)C1=O)Nc1ccc(C(=O)O)cc1	-30.4%	2.2%	-8.8	i	-33.5%	-2.3%	nt
CNc1ncnc2ccc(-c3ccc4c(c3)OCO4)cc12	nt	-4.5%	nt	nt	nt	nt	nt
CC(C)c1nc(C(=O)N2CCOc3ccc(CN4CCN(c5ccccn5)CC4)cc3C2)cs1	nt	0.5%	nt	nt	nt	nt	nt
O=C(NCc1ccccc1)c1cc2ccc(O)cc2oc1=O	-8.4%	0.6%	-66.5*	-10.7%	-2.9%	-1.4%	-12.3%
O=c1c2ccccc2nc2sc(Nc3cccc(Br)c3)nn12	nt	nt	nt	nt	nt	0.0%	nt
O=C(NC1CC1)C1CCN(S(=O)(=O)c2cc([N+](=O)[O-])ccc2Cl)CC1	?	-4.1%	-55.6*	-17.0%	?	nt	-5.8%
OC(c1ccc2c(c1)CN(Cc1c[nH]c3ccccc13)CCO2)c1ccccn1 (stereo not given)	nt	-3.1%	nt	nt	nt	nt	nt
CN(C)S(=O)(=O)c1cccc(C(=O)OCC(=O)Nc2sccc2C(N)=O)c1	?	-4.6%	-65.7*	7.5%	-13.0%	?	-4.3%
NC(=O)C1CCN(CC(=O)Nc2ccc3c(c2)OCCO3)CC1	6.0%	0.8%	-63.2*	-11.9%	-14.3%	?	-5.3%
CCC1CN(CCNC(=O)c2ccnc(Cl)c2)Cc2cc(OC)ccc2O1 (stereo not given)	nt	-3.6%	nt	nt	nt	nt	nt
CC(c1ccon1)N(C)C(=O)c1cnn(-c2ncc3c(n2)-c2ccccc2CC3)c1C1CC1 (stereo not given)	nt	11.3%	nt	nt	nt	nt	nt
Cc1c(C(=O)N2CCCCCC2)sc2ncnc(NCC3CCCO3)c12 (stereo not given)	nt	-0.6%	nt	nt	nt	nt	nt
CN(Cc1cnc2ccccn12)C(=O)c1cc(NC(=O)c2ccccc2)cc2ncn(C3CCCC3)c12	nt	-0.6%	nt	nt	nt	nt	nt
Cc1ccc(CNC(=O)c2ccc(-n3cccc3)cc2)cc1	39.8µM*	1.7%	-90.3*	-27.2%	?	?	3.8%
N#CC(C#N)=C1C=C2C=C(N3CCCCC3)CCC2CC1 (stereo not given)	?	-3.9%	1.2	i	?	?	nt
CCC1CCCCN1C(=O)Cn1nc([N+](=O)[O-])c(Cl)c1C (stereo not given)	-3.7%	-4.3%	-50.4*	-16.5%	-1.1%	-0.3%	-1.4%
Cc1ccc(C)c(OC(C)C(=O)Nc2ccc(S(=O)(=O)Nc3nccs3)cc2)c1 (stereo not given)	?	6.0%	-62.0*	-23.1%	?	?	0.2%
CCc1nc2cc(C(=O)N3CCC[C@H]3C(=O)OC)cc(NC(=O)c3ccccc3OC)c2n1C	nt	-4.3%	nt	nt	nt	nt	nt
O=C(c1ccc(F)cc1)c1cc2ccc(O)cc2oc1=O	-9.3%	-0.6%	-72.6*	?	-7.6%	-3.1%	?
Cc1cc(C)cc(NC(=O)Cn2nnc(C(=O)NCc3ccc(F)cc3)c2N)c1	-13.5%	-3.2%	-56.5*	0.3%	?	7.4%	-3.4%
N#Cc1ccccc1S(=O)(=O)N1CCN(C(=O)C2COc3ccccc3O2)CC1 (stereo not given)	?	11.3%	-51.8*	-11.8%	-4.9%	-11.4%	-2.3%
CCOC(=O)C1=C(C)N=c2s/c(=C\c3ccc(OCC(=O)O)cc3)c(=O)n2C1c1ccc(OC(C)C)cc1 (stereo not given)	-21.8%	-0.6%	-6.6	-5.3%	-14.0%	?	nt

Assay outcomes as filed in PubChem BioAssay.
